Results filed as inconclusive are left out. Entries that show only a call come without a potency. Activity calls are given as the source filed them. Calls come from the whole dose curve; as a rule, active = well fitted inhibition curve with a large enough effect; inconclusive = small, poorly fitted or top-dose-only effect; inactive = flat fitted curve, though single readings scatter.
Potency is the fitted concentration of half-maximal effect.

The test system of one test is CP215. Kind of test: qHTS profiling for inhibitors of Plasmodium falciparum proliferation (AID 504749). Note: nearly all actives have a fitted effect of over 60% in size. The conditions noted are these: P. falciparum in erythrocytes, SYBR Green DNA, 72 h; series mostly up to 28.7 µM. The essentials: (§1)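 Quantitative HTS: compounds pinned into medium, infected erythrocytes added (0.3% parasitemia, 2.5% hematocrit), 72 h culture at 37 C under 5% CO2. Saponin/Triton lysis with SYBR Green I, overnight RT, then fluorescence read.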
On to `O=C(OCc1ccccc1)c1ccccc1`, for which the Potency entry is “inactive”.

In the case of `Nc1ccc(C(=O)O)c(O)c1`, the Potency entry was “inactive”.

As to `O=C(/C=C/c1ccccc1)NCCO`, the Potency entry was “inactive”.

As for `CCCCCCCCCCCCCCCCCC(=O)O`, the Potency result was “inactive”.

On to `O=C(O)c1cc(O)c(O)c(O)c1`, for which the Potency entry was “inactive”.

On to `C[S+](CC[C@H](N)C(=O)O)C[C@H]1O[C@@H](n2cnc3c(N)ncnc32)[C@H](O)[C@@H]1O` (stereo partly drawn), for which the Potency entry is “inactive”.

On to `CCOC(=O)c1ccccc1O`, for which the Potency entry was “inactive”.

Turning to `COc1cc(/C=C/C(=O)N2CCN(CC(=O)N3CCCC3)CC2)cc(OC)c1OC`, the Potency entry is “inactive”.

In the case of `Nc1cc(-c2ccncc2)c[nH]c1=O`, the Potency result was “inactive”.

In the case of `O=C(O)c1ccccc1Nc1cccc(C(F)(F)F)c1`, the Potency entry was “inactive”.

Take `COc1cc(/C=C/C(=O)CC(=O)/C=C/c2ccc(O)c(OC)c2)ccc1O`: the Potency was 16.9 µM (active).

Turning to `CCCC(=O)OC[C@@H](OC(=O)CCC)[C@@H](OC(=O)CCC)[C@H](Cn1c2nc(=O)[nH]c(=O)c-2nc2cc(C)c(C)cc21)OC(=O)CCC`, the Potency entry is “inactive”.

Take `c1ccc2sc(SN3CCOCC3)nc2c1`: the Potency result was “inactive”.

With `Clc1ccccc1-c1nc(-c2ccncc2)no1`, the Potency result was “inactive”.

On to `CCOc1ccc2nc(S(N)(=O)=O)sc2c1`, for which the Potency entry was “inactive”.

As to `O=C(O)/C=C/C(O)c1ccc(Cl)cc1` (stereo not drawn), the Potency entry was “inactive”.

In the case of `Oc1c(Br)cc(Br)c2cccnc12`, the Potency result is “inactive”.

Regarding `Cc1ccc(C(=O)c2ccc(CC(=O)O)n2C)cc1`, the Potency result is “inactive”.

As for `O=C(CCN1CCN(CCO)CC1)N1c2ccccc2Sc2ccc(C(F)(F)F)cc21`, the Potency entry was “inactive”.

Consider `Cc1cc(O)c2ccccc2c1O`, for which the Potency entry was “inactive”.

Take `COc1ccc(-c2cc(=S)ss2)cc1`: the Potency result was “inactive”.

As for `CN1[C@@H]2CC[C@H]1CC(OC(=O)C(CO)c1ccccc1)C2` (stereo partly drawn), the Potency entry was “inactive”.

Consider `CCCSc1ccc2nc(NC(=O)OC)[nH]c2c1`, for which the Potency entry was “inactive”.

For the compound `O=C(O)[C@H](CC(=O)N1C[C@H]2CCCC[C@H]2C1)Cc1ccccc1`, the Potency entry was “inactive”.

For `C=C(Nc1ccc(OCC)cc1)Nc1ccc(OCC)cc1`, the Potency result is “inactive”.

For the compound `CC(=O)[C@]1(O)Cc2c(O)c3c(c(O)c2[C@@H](O[C@H]2C[C@H](N)[C@H](O)[C@H](C)O2)C1)C(=O)c1c(O)cccc1C3=O`, the Potency was 12 µM (active).

A further test has as its system CP217. The description is as above. The settings on record: P. falciparum in erythrocytes, SYBR Green DNA, 72 h; series mostly up to 28.7 µM. In outline:
as §1
Consider `CN(C)c1ccc(C(=C2C=CC(=[N+](C)C)C=C2)c2ccccc2)cc1`, for which the Potency is 11.2 µM (active).

For the compound `O=C(OCc1ccccc1)c1ccccc1`, the Potency result was “inactive”.

On to `Nc1ccc(C(=O)O)c(O)c1`, for which the Potency entry is “inactive”.

For the compound `O=C(/C=C/c1ccccc1)NCCO`, the Potency result was “inactive”.

As for `O=C1CN(/N=C/c2ccc(-c3ccc([N+](=O)[O-])cc3)o2)C(=O)N1`, the Potency result is “inactive”.

For `CCCCCCCCCCCCCCCCCC(=O)O`, the Potency entry was “inactive”.

Take `O=C(O)c1cc(O)c(O)c(O)c1`: the Potency entry was “inactive”.

Take `CCOC(=O)c1ccccc1O`: the Potency result was “inactive”.

Turning to `COc1cc(/C=C/C(=O)N2CCN(CC(=O)N3CCCC3)CC2)cc(OC)c1OC`, the Potency result is “inactive”.

On to `Nc1cc(-c2ccncc2)c[nH]c1=O`, for which the Potency result is “inactive”.

As for `O=C(O)c1ccccc1Nc1cccc(C(F)(F)F)c1`, the Potency entry was “inactive”.

With `c1ccc2sc(SN3CCOCC3)nc2c1`, the Potency entry was “inactive”.

As for `Clc1ccccc1-c1nc(-c2ccncc2)no1`, the Potency result is “inactive”.

`CCOc1ccc2nc(S(N)(=O)=O)sc2c1`: the Potency result was “inactive”.

As for `CN1[C@@H]2CC[C@H]1CC(OC(c1ccccc1)c1ccccc1)C2` (stereo partly drawn), the Potency is 12.6 µM (active).

Turning to `O=C(O)/C=C/C(O)c1ccc(Cl)cc1` (stereo not drawn), the Potency entry was “inactive”.

As for `Oc1c(Br)cc(Br)c2cccnc12`, the Potency entry is “inactive”.

Take `Cc1ccc(C(=O)c2ccc(CC(=O)O)n2C)cc1`: the Potency entry is “inactive”.

On to `Cc1cc(O)c2ccccc2c1O`, for which the Potency result was “inactive”.

In the case of `COc1ccc(-c2cc(=S)ss2)cc1`, the Potency result is “inactive”.

As to `CN1[C@@H]2CC[C@H]1CC(OC(=O)C(CO)c1ccccc1)C2` (stereo partly drawn), the Potency entry was “inactive”.

Turning to `CCCSc1ccc2nc(NC(=O)OC)[nH]c2c1`, the Potency result was “inactive”.

For the compound `O=C(O)[C@H](CC(=O)N1C[C@H]2CCCC[C@H]2C1)Cc1ccccc1`, the Potency entry was “inactive”.

`C=C(Nc1ccc(OCC)cc1)Nc1ccc(OCC)cc1`: the Potency entry is “inactive”.

For a further test, the system named is CP237. Described as above. The settings on record: P. falciparum in erythrocytes, SYBR Green DNA, 72 h; series mostly up to 28.7 µM. In outline: as §1
As for `CN(C)c1ccc(C(=C2C=CC(=[N+](C)C)C=C2)c2ccccc2)cc1`, the Potency was 8.91 µM (active).

Turning to `Nc1ccc(C(=O)O)c(O)c1`, the Potency result was “inactive”.

On to `O=C(/C=C/c1ccccc1)NCCO`, for which the Potency entry is “inactive”.

Turning to `CCCCCCCCCCCCCCCCCC(=O)O`, the Potency result is “inactive”.

Turning to `C[S+](CC[C@H](N)C(=O)O)C[C@H]1O[C@@H](n2cnc3c(N)ncnc32)[C@H](O)[C@@H]1O` (stereo partly drawn), the Potency entry was “inactive”.

Take `CN1[C@@H](CC(=O)c2ccccc2)CCC[C@H]1C[C@H](O)c1ccccc1`: the Potency was 7.94 µM (active).

Turning to `CCOC(=O)c1ccccc1O`, the Potency result is “inactive”.

In the case of `COc1cc(/C=C/C(=O)N2CCN(CC(=O)N3CCCC3)CC2)cc(OC)c1OC`, the Potency result was “inactive”.

As to `Nc1cc(-c2ccncc2)c[nH]c1=O`, the Potency result is “inactive”.

As for `O=C(O)c1ccccc1Nc1cccc(C(F)(F)F)c1`, the Potency entry was “inactive”.

For the compound `CCCC(=O)OC[C@@H](OC(=O)CCC)[C@@H](OC(=O)CCC)[C@H](Cn1c2nc(=O)[nH]c(=O)c-2nc2cc(C)c(C)cc21)OC(=O)CCC`, the Potency entry was “inactive”.

For `c1ccc2sc(SN3CCOCC3)nc2c1`, the Potency result was “inactive”.

As for `Cc1nc2ccccc2n1Cc1ccc(Cl)cc1`, the Potency result was “inactive”.

Consider `Clc1ccccc1-c1nc(-c2ccncc2)no1`, for which the Potency result was “inactive”.

With `CCOc1ccc2nc(S(N)(=O)=O)sc2c1`, the Potency entry was “inactive”.

In the case of `O=C(O)/C=C/C(O)c1ccc(Cl)cc1` (stereo not drawn), the Potency result was “inactive”.

As to `Oc1c(Br)cc(Br)c2cccnc12`, the Potency result is “inactive”.

Turning to `Cc1ccc(C(=O)c2ccc(CC(=O)O)n2C)cc1`, the Potency entry was “inactive”.

In the case of `O=C(CCN1CCN(CCO)CC1)N1c2ccccc2Sc2ccc(C(F)(F)F)cc21`, the Potency is 10 µM (active).

On to `Cc1cc(O)c2ccccc2c1O`, for which the Potency entry was “inactive”.

For `COc1ccc(-c2cc(=S)ss2)cc1`, the Potency entry was “inactive”.

Consider `CN1[C@@H]2CC[C@H]1CC(OC(=O)C(CO)c1ccccc1)C2` (stereo partly drawn), for which the Potency entry was “inactive”.

For the compound `CCCSc1ccc2nc(NC(=O)OC)[nH]c2c1`, the Potency result was “inactive”.

As to `O=C(O)[C@H](CC(=O)N1C[C@H]2CCCC[C@H]2C1)Cc1ccccc1`, the Potency entry was “inactive”.

For the compound `O=c1[nH]c2ccccc2n1CCCN1CCN(C(c2ccccc2)c2ccccc2)CC1`, the Potency is 8.91 µM (active).

`C=C(Nc1ccc(OCC)cc1)Nc1ccc(OCC)cc1`: the Potency entry is “inactive”.

Turning to `CC(=O)[C@]1(O)Cc2c(O)c3c(c(O)c2[C@@H](O[C@H]2C[C@H](N)[C@H](O)[C@H](C)O2)C1)C(=O)c1c(O)cccc1C3=O`, the Potency was 2.51 µM (active).

Take `CC(N)C(=O)OC(C)(C)Cc1ccc(Cl)cc1` (stereo not drawn): the Potency was 4.47 µM (active).

These data come from PubChem BioAssay (NCATS).
